Compound activity deposited in PubChem by several laboratories.
In the library only some 11% were active in any assay of this set; here they are far more common.
Ins promoter up: MIN6 insulin promoter up-regulation; MIN6 insulin promoter-GFP reporter, high-content imaging; hits give high values; z-score at 5 µM; 190,000 compounds, 0.3% hits;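 active = z-score above 3 at 5 µM with at least 500 cells counted in the well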
WT yeast gro inh: growth inhibition of WT yeast, mitochondrial fusion screen; mitochondrial fusion phenotypic screen, WT strain; inhibition, % at 10 µM; 190,000 compounds, 2.1% hits; in the data active = inhibition above about 58%; tested in S. cerevisiae
Autophagy HCS: alters autophagy in cells; 190,000 compounds, 0.98% hits; MEF GFP-LC3 puncta imaging; test concentration mostly 10 µM; AID 463193; calls only at 10 µM (by protocol);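 active = percentage of spot-positive cells more than 3 SD above its plate mean, without a fluorescence outlier flag or 80% toxicity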;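 also: spot-positive cell cutoff set from DMSO-treated cells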
L major viab: reduces viability of Leishmania major promastigotes. inhibition, % at 10 µM. 200,000 compounds, 9% hits. resazurin fluorescence viability; in the data active = inhibition above about 50%;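 also: promastigotes grown with compound for 44 hours at 28 °C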
INS promoter inh: TRM-6 insulin promoter activity inhibition; TRM-6 cells (human fetal islet line), insulin promoter-eGFP reporter, imaging; reporter expression induced with tamoxifen; inhibition, % at 2 µM; AID 1273; 130,000 compounds, 0.9% hits;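 active = inhibition above the mean plus 3 SD, with well images judged a real hit on visual review, cut at about 60% in these data, passing the limit was not always enough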
Numbers without * were called inactive; i = inactive; · = no result shown; + = active, no number.

SMILES	Ins promoter up	WT yeast gro inh	Autophagy HCS	L major viab	INS promoter inh
Cc1oc(-c2cccs2)nc1CN1CCN(C(C)C)C(CCO)C1 (stereo unspecified)	-0.09	9	i	0	·
CNS(=O)(=O)c1cc(OC)c(OC)cc1CC(=O)OC	-1.1	9	i	-4	8
COc1ccc(S(=O)(=O)NCc2ccco2)cc1N(C)S(=O)(=O)c1ccccc1	-0.44	-2	i	60*	·
COc1ccc(-c2cc(-c3ccccc3)c(C#N)c(S(C)(=O)=O)n2)cc1	·	-32	i	98*	57
OCCN1CCN(CC(O)COc2ccc3ccccc3c2)CC1 (stereo unspecified)	0.63	-11	i	91*	-16
CC1CN(CC(O)COc2ccc(C(C)C)cc2)CC(C)O1 (stereo unspecified)	-0.03	19	i	92*	24
COC(=O)c1ccc(Cl)c(NS(=O)(=O)c2ccc3c(c2)OCCO3)c1	·	22	i	80*	5
Cc1cccc(C(=O)NNC(=O)c2ccco2)c1	-0.12	-10	i	0	25
CCCCNC(=O)C1CC(c2c(Cl)cccc2Cl)=NO1 (stereo unspecified)	-0.39	25	i	-4	-9
COC(=O)[C@@H](NC(=O)O[C@@H]1C(=O)c2ccc(OC)cc2O[C@H]1c1cccc(C(F)(F)F)c1)C(C)C	-0.93	34	i	6	-35
O=C(CN1C(=O)c2ccccc2C1=O)NNC1=NS(=O)(=O)c2ccccc21	-0.6	-26	i	61*	-43
Cc1ccc(/C=C2/Sc3ccccc3N(CC(=O)NCCCOC(C)C)C2=O)cc1	-0.28	32	i	8	-50
N#Cc1ccc(Sc2nc3ccccc3[nH]2)cc1C#N	0.24	10	i	35	·
Nc1c(S(=O)(=O)c2ccccc2)c2nc3ccccc3nc2n1Cc1ccco1	-0.32	0	i	77*	·
CN1CCN(c2ccc(Cl)cc2NC(=O)C2COc3ccccc3O2)CC1 (stereo unspecified)	0.84	23	i	99*	-46
CCn1c(Sc2nc(C)nc3scc(-c4cccs4)c23)n[nH]c1=O	-1.2	82*	i	30	·
COc1ccc(C(=O)/C(C#N)=N/Nc2ccc([N+](=O)[O-])cc2)cc1	-2.1	65*	i	56*	·
COCCNC(=O)C(=O)NNC(=O)CCc1ccccc1	-0.02	-20	i	-8	·
CNC(=O)CSc1nnc(SCCC(=O)O)s1	·	-14	i	-6	36
COCCNCCCCOc1c(Cl)cc(C)cc1Br	-0.16	13	i	98*	-4
O=C1CC(c2cccc(Br)c2)c2cc3c(cc2N1)CCC3 (stereo unspecified)	-2	87*	i	3	·
CC(=O)c1ccccc1OCCCN1CCCCC1	1	7	i	90*	·
O=C(COc1ccccc1)Nc1nnc(-c2ccc(Cl)s2)o1	0.47	57	i	-1	·
COc1ccc(/C=N/NC(=O)C2(C)NC(C)(C)Cc3ccccc32)cc1 (stereo unspecified)	0.2	14	i	-6	·
CC(NC(=O)C1(c2cccs2)CCOCC1)c1ccccc1 (stereo unspecified)	0.19	2	i	-3	30
SMILES	Ins promoter up	WT yeast gro inh	Autophagy HCS	L major viab	INS promoter inh
CC(NCc1cccc(OCc2ccccc2)c1)C(O)c1ccccc1 (stereo unspecified)	-2.2	44	i	100*	·
Cc1cc(C)n(-c2nc(NCCC(C)C)c3c4c(sc3n2)COC(C)(C)C4)n1	-3.1	80*	i	71*	-14
Fc1cccc(CO/N=C/c2c(-c3ccccc3)nc3ccc(Cl)cn23)c1	-0.43	14	i	4	·
CN(CC(=O)OCC(N)=O)S(=O)(=O)c1ccc(Cl)cc1	0.48	-9	i	3	·
Cc1ccccc1OCC(O)CN1CCN(CC(O)COc2ccccc2C)CC1 (stereo unspecified)	-0.67	0	i	63*	-35
Cc1ccc(O)c(CP(=O)(c2ccccc2)c2ccccc2)c1	-0.26	-10	i	84*	-14
CCN(CC)CCOc1ccc(/C(=C(/Cl)c2ccccc2)c2ccccc2)cc1	-2.7	98*	i	100*	-280
COc1ccc(CCN(C(=O)C(F)(F)F)C(C(=O)NC2CCCCC2)c2ccc(C)s2)cc1 (stereo unspecified)	-0.4	3	i	68*	23
C/C(=N/NC(=O)c1ccccc1)c1ccc(NC(=O)C(F)(F)F)cc1	0.04	13	i	4	·
CSCCC(N=C(NS(=O)(=O)c1ccccc1)c1ccccc1)C(=O)O (stereo unspecified)	-0.09	·	·	·	·
O=C(C1CCC1)N1CCc2cc(S(=O)(=O)NCc3ccco3)ccc21	-1.8	-2	i	1	82*
OC(COC(c1ccc(Cl)cc1)c1ccc(Cl)cc1)CN1CCN(c2ccccn2)CC1 (stereo unspecified)	-0.33	79	i	71*	0
N#CCCN(C(=S)NC(=O)c1ccco1)c1ccccc1F	0.35	1	i	-8	22
Cc1cccc2cc(CNCc3ccccc3)c(Cl)nc12	-0.62	12	i	-5	·
CCOc1ccc(Cl)cc1CNCCNCCO	0.02	-13	i	19	·
CN1/C(=C/c2cc[n+](C)c3ccccc23)C=Cc2ccccc21	·	91*	i	101*	-210
Cc1ccc(NC(=O)C(=O)N2CCCC2)cc1Cl	0.4	-14	i	-9	-16
O=C(NC1CCCCC1)c1sc(N2CCOCC2)nc1-c1ccccc1	0.71	-12	i	88*	-39
COc1ccccc1NS(=O)(=O)c1ccc(N2CCOCC2)c(NC(=O)c2ccco2)c1	-1.6	18	i	69*	33
O=C(CS(=O)(=O)c1ccccc1)Nc1nc(-c2ccc(F)cc2)cs1	-0.21	37	i	7	75*
Cc1ccc(-c2ccc(/C=N/N=C3/NC(=O)C(CC(=O)O)S3)o2)c([N+](=O)[O-])c1 (stereo unspecified)	0.12	-6	i	100*	·
COc1ccc(N2CCN(CC(=O)c3c[nH]c4ccccc34)CC2)cc1	0.51	·	·	·	·
N#C/C(=C/c1ccc(N2CCCCC2)o1)C(=O)Nc1ccc(Cl)cc1	·	4	+	-4	-270
Cc1ccc(CN2CCN(/N=C/c3cc(Br)cc(Br)c3O)CC2)c(C)c1	-0.6	21	i	13	·
C=CCn1c(SCc2ccc(C#N)cc2)nnc1-c1cccc(OC)c1	·	-2	i	84*	-164
Cc1ccc(C)c(S(=O)(=O)Nc2ccc3sc(C)nc3c2)c1	·	23	i	95*	5
O=c1[nH]c(CSc2ncc(C(F)(F)F)cc2Cl)nc2ccccc12	-0.97	4	i	-1	-53
CCN(CCCNC(=O)CN1C(=O)COc2ccccc21)c1ccccc1	-1.1	-11	i	-1	·
